This is part of a sample that, as a whole, favours compounds with a hit. Of some 83,000 tested, about 20% had one in any assay.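 The endpoint reported here, percent growth, reads 100 for growth as untreated, 0 for no net growth and -100 for all cells dead.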 Values without a mark were called inactive. Activity calls are given as the source filed them. How the source made its calls: active means growth percent below 10; inactive means the rest.
Tests used:
Experiment in all cases: NCI-60 one-dose screen, 48 h (100 = growth as untreated, 0 = no growth, -100 = all killed)
Conditions in all cases: 10 µM unless noted
[1] = tested on: T-47D breast
[2] = tested on: BT-549 breast
[3] = tested on: MDA-MB-435 melanoma
[4] = tested on: SW-620 colon
[5] = tested on: MCF7 breast
[6] = tested on: HCT-116 colon
[7] = tested on: HCC-2998 colon
[8] = tested on: KM12 colon

SMILES | growth [1] | growth [2] | growth [3] | growth [4] | growth [5] | growth [6] | growth [7] | growth [8]
c1ccc(-c2c(-c3ccccc3)[n+](Cc3ccc4ccccc4c3)c(-c3ccccc3)n2Cc2ccc3ccccc3c2)cc1 | -60.9% (active) | -87.1% (active) | -93.9% (active) | -81.7% (active) | -72.9% (active) | -74.8% (active) | -90.3% (active) | -82.9% (active)
O=S(=O)(NCCCNc1nccc(-n2cnc3ccccc32)n1)c1ccc(F)cc1 | 25.5% | 34.9% | 64.6% | 96.2% | 63.7% | 58.7% | 102% | 48.9%
CC[C@@](C)(NC(=O)C(C)(C)NC(=O)[C@@H](NC(=O)[C@@H]1CCCN1C(=O)C(C)(C)NC(=O)[C@H](CC(C)C)NC(=O)CNC(=O)C(C)(C)NC(=O)[C@@H](NC(=O)C(C)(C)NC(=O)[C@H](CCC(N)=O)NC(=O)[C@H](C)NC(=O)C(C)(C)NC(=O)[C@H](C)NC(=O)C(C)(C)NC(=O)[C@H](C)NC(=O)C(C)(C)NC(C)=O)C(C)C)C(C)C)C(=O)N[C@@H](CCC(N)=O)C(=O)N[C@@H](CCC(N)=O)C(=O)N[C@H](CO)CC1CCCCC1 | 12.2% [5 µM] | -74.3% [5 µM] (active) | 12.4% [5 µM] | 49.1% [5 µM] | 8.62% [5 µM] (active) | 12.4% [5 µM] | 28.9% [5 µM] | 34.8% [5 µM]
COc1ccccc1/C=C/C(=O)c1nnn(-c2ccc(C(=O)O)cc2)c1C | 87.9% | 96.4% | 87.8% | 102% | 54.2% | 68% | 102% | 93.8%
c1ccc(-c2n(Cc3ccc4ccccc4c3)c3c4ccccc4c4ccccc4c3[n+]2Cc2ccc3ccccc3c2)cc1 | -41.7% (active) | -69.9% (active) | -85.4% (active) | -75.4% (active) | -75% (active) | -61.6% (active) | -90.8% (active) | -85.5% (active)
CN(C)C(=O)c1ccccc1-n1cnc2ccccc2c1=O | 99.2% | 117% | 95% | 102% | 96.4% | 100% | 99.9% | 101%
CC(=O)Oc1ccc(CCN2C(=O)CSC2=S)cc1 | 41.2% | 95.9% | 69.2% | 47.1% | 33.3% | 75.6% | 108% | 22.3%
COc1ccc([C@H]2[C@H](O)C(=O)N2c2cc(OC)c(OC)c(OC)c2)cc1Cl | 69.9% | 1.85% (active) | -0.621% (active) | 17.8% | 9.61% (active) | 2.62% (active) | 13.8% | 11.3%
Cc1cc(O)c2c(c1)C(=O)C(c1c(C)cc3c(c1O)C(=O)C=CC3=O)=CC2=O | 21.9% | 113% | 96.5% | 8.08% (active) | 49.9% | 72.8% | 112% | 109%
N#Cc1ccc(S(=O)(=O)Nc2ccc(-c3cnc(N)[nH]3)cc2)cc1 | 101% | 107% | 108% | 102% | 90.7% | 107% | 105% | 103%
Oc1ccc(CSc2nnc(-c3ccc(Br)cc3)n2-c2ccccc2)c2cccnc12 | 48.1% | 40.3% | 19.5% | 26.6% | 11% | 21.7% | 44.9% | 26.3%
O=c1oc2ccc(-c3ccc(F)cc3F)cc2c(=O)n1-c1cccc(C(F)(F)F)c1 | 6.01% (active) | 3.66% (active) | 6.94% (active) | 14.2% | 2.43% (active) | 4.36% (active) | 16.4% | 6.11% (active)
C=C(C)[C@@H]1CC[C@]2(C)[C@H](CC=C3[C@@H]4CC(C)(C)CC[C@]4(C(=O)NCC#CCN4CCN(C)CC4)CC[C@]32C)[C@@]1(C)CCC#N | 61.7% | 69.3% | 24.2% | 43.8% | 27% | 17.5% | 55.2% | 43.6%

From PubChem BioAssay (NCI)
